Results published in PubChem BioAssay AID1159580 (chemical genetic matrix, 2015).
Out of some 5,500 compounds screened, about 2,000 (36%) were called active. About 18% were inconclusive and are not listed. No stated cut-off is given here; in the data, active means normalized growth mostly below about 0.91 (no sharp cut-off); inconclusive means no clear call, values can overlap the other calls; inactive means mostly above about 0.92. Some of the results follow.

Assay: chemical genetic growth profiling, strain panel (AID 1159580);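 further: tested at 20 µM; growth read once vehicle control cultures reached saturation at 30 °C; 1 = growth at the plate median or of vehicle wells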
Details: growth OD

Measured: normalized growth

C[C@]12CC(=O)C3C(CC[C@@H]4C[C@H](O)CC[C@]34C)C1CC[C@]2(O)C(=O)CO (stereo not given in full)
inactive: S. cerevisiae deletion strains, locus YAL013W, strain DEP1, stronger effect = lower value 0.997 | S. cerevisiae deletion strains, locus YBR021W, strain FUR4, stronger effect = lower value 0.976 | S. cerevisiae deletion strains, locus YBR229C, strain ROT2, stronger effect = lower value 0.99 | S. cerevisiae deletion strains, locus YCL029C, strain bik1, stronger effect = lower value 1.01 | S. cerevisiae deletion strains, locus YDL035C, strain GPR1, stronger effect = lower value 0.996 | S. cerevisiae deletion strains, locus YDL074C, strain BRE1, stronger effect = lower value 0.978 | S. cerevisiae deletion strains, locus YDL101C, strain DUN1, stronger effect = lower value 0.996 | S. cerevisiae deletion strains, locus YDL185W, strain tfp1, stronger effect = lower value 0.977 | S. cerevisiae deletion strains, locus YDL192W, strain arf1, stronger effect = lower value 1 | S. cerevisiae deletion strains, locus YDR101C, strain arx1, stronger effect = lower value 0.978 | S. cerevisiae deletion strains, locus YDR150W, strain NUM1, stronger effect = lower value 0.994 | S. cerevisiae deletion strains, locus YDR162C, strain NBP2, stronger effect = lower value 1.02 | S. cerevisiae deletion strains, locus YDR318W, strain mcm21, stronger effect = lower value 1.01 | S. cerevisiae deletion strains, locus YDR388W, stronger effect = lower value 0.995 | S. cerevisiae deletion strains, locus YDR502C, strain sam2, stronger effect = lower value 1.01 | S. cerevisiae deletion strains, locus YEL061C, strain CIN8, stronger effect = lower value 0.995 | S. cerevisiae deletion strains, locus YER110C, stronger effect = lower value 0.986 | S. cerevisiae deletion strains, locus YER155C, strain BEM2, stronger effect = lower value 0.986 | S. cerevisiae deletion strains, locus YER167W, strain BCK2, stronger effect = lower value 0.992 | S. cerevisiae deletion strains, locus YGL078C, strain dbp3, stronger effect = lower value 0.983 | S. cerevisiae deletion strains, locus YGL086W, strain mad1, stronger effect = lower value 0.97 | S. cerevisiae deletion strains, locus YGL248W, strain PDE1, stronger effect = lower value 1.01 | S. cerevisiae deletion strains, locus YGR135W, strain pre9, stronger effect = lower value 1.03 | S. cerevisiae deletion strains, locus YGR252W, strain gcn5, stronger effect = lower value 1.06 | S. cerevisiae deletion strains, locus YHR030C, strain SLT2, stronger effect = lower value 0.991 | S. cerevisiae deletion strains, locus YHR079C, strain IRE1 (second series), stronger effect = lower value 0.992 | S. cerevisiae deletion strains, locus YHR094C, strain hxt1, stronger effect = lower value 0.986 | S. cerevisiae deletion strains, locus YHR129C, strain ARP1, stronger effect = lower value 0.992 | S. cerevisiae deletion strains, locus YHR200W, strain rpn10, stronger effect = lower value 1.02 | S. cerevisiae deletion strains, locus YIL066C, strain RNR3, stronger effect = lower value 0.998 | S. cerevisiae deletion strains, locus YIL073C, strain SPO22, stronger effect = lower value 1.03 | S. cerevisiae deletion strains, locus YIL125W, strain kgd1, stronger effect = lower value 0.997 | S. cerevisiae deletion strains, locus YIR030C, strain dcg1, stronger effect = lower value 0.991 | S. cerevisiae deletion strains, locus YJL095W, strain BCK1, stronger effect = lower value 1.04 | S. cerevisiae deletion strains, locus YJL134W, strain LCB3, stronger effect = lower value 0.992 | S. cerevisiae deletion strains, locus YJL168C, strain set2, stronger effect = lower value 0.994 | S. cerevisiae deletion strains, locus YJL187C, strain SWE1 (second series), stronger effect = lower value 1 | S. cerevisiae deletion strains, locus YJR043C, strain POL32, stronger effect = lower value 1 | S. cerevisiae deletion strains, locus YJR075W, strain HOC1, stronger effect = lower value 0.997 | S. cerevisiae deletion strains, locus YKL009W, strain mrt4, stronger effect = lower value 1.1 | S. cerevisiae deletion strains, locus YKL068W, stronger effect = lower value 0.994 | S. cerevisiae deletion strains, locus YKL085W, strain MDH1 (second series), stronger effect = lower value 1 | S. cerevisiae deletion strains, locus YKL085W, strain MDH1, stronger effect = lower value 1 | S. cerevisiae deletion strains, locus YKR001C, strain vps1, stronger effect = lower value 0.987 | S. cerevisiae deletion strains, locus YLR039C, strain RIC1, stronger effect = lower value 0.977 | S. cerevisiae deletion strains, locus YLR058C, strain SHM2, stronger effect = lower value 1.01 | S. cerevisiae deletion strains, locus YLR102C, strain apc9, stronger effect = lower value 0.997 | S. cerevisiae deletion strains, locus YLR262C, strain YPT6, stronger effect = lower value 1 | S. cerevisiae deletion strains, locus YLR268W, strain sec22, stronger effect = lower value 0.96 | S. cerevisiae deletion strains, locus YLR330W, strain CHS5, stronger effect = lower value 0.994 | S. cerevisiae deletion strains, locus YLR342W, strain FKS1 (second series), stronger effect = lower value 0.982 | S. cerevisiae deletion strains, locus YLR371W, strain rom2, stronger effect = lower value 0.993 | S. cerevisiae deletion strains, locus YLR418C, strain cdc73, stronger effect = lower value 1.01 | S. cerevisiae deletion strains, locus YML016C, strain PPZ1, stronger effect = lower value 0.991 | S. cerevisiae deletion strains, locus YML032C, strain rad52, stronger effect = lower value 1.04 | S. cerevisiae deletion strains, locus YML124C, strain tub3, stronger effect = lower value 0.998 | S. cerevisiae deletion strains, locus YMR078C, strain ctf18, stronger effect = lower value 0.989 | S. cerevisiae deletion strains, locus YMR223W, strain ubp8, stronger effect = lower value 1.02 | S. cerevisiae deletion strains, locus YMR263W, strain SAP30, stronger effect = lower value 1 | S. cerevisiae deletion strains, locus YMR307W, strain GAS1, stronger effect = lower value 1.07 | S. cerevisiae deletion strains, locus YNL067W, strain RPL9B, stronger effect = lower value 1.01 | S. cerevisiae deletion strains, locus YNL128W, strain TEP1, stronger effect = lower value 0.981 | S. cerevisiae deletion strains, locus YNL153C, strain GIM3, stronger effect = lower value 1.01 | S. cerevisiae deletion strains, locus YNL233W, strain BNI4, stronger effect = lower value 1.01 | S. cerevisiae deletion strains, locus YNL250W, strain rad50, stronger effect = lower value 0.991 | S. cerevisiae deletion strains, locus YNL271C, strain bni1, stronger effect = lower value 0.989 | S. cerevisiae deletion strains, locus YNL298W, strain CLA4, stronger effect = lower value 0.989 | S. cerevisiae deletion strains, locus YNL307C, strain MCK1, stronger effect = lower value 0.983 | S. cerevisiae deletion strains, locus YNL322C, strain KRE1, stronger effect = lower value 0.998 | S. cerevisiae deletion strains, locus YNR052C, strain pop2, stronger effect = lower value 0.991 | S. cerevisiae deletion strains, locus YOL012C, strain htz1 0.641 | S. cerevisiae deletion strains, locus YOL147C, strain pex11, stronger effect = lower value 0.986 | S. cerevisiae deletion strains, locus YOR061W, strain CKA2, stronger effect = lower value 0.995 | S. cerevisiae deletion strains, locus YOR069W, strain VPS5, stronger effect = lower value 0.988 | S. cerevisiae deletion strains, locus YOR136W, strain idh2, stronger effect = lower value 0.973 | S. cerevisiae deletion strains, locus YOR144C, strain elg1, stronger effect = lower value 0.993 | S. cerevisiae deletion strains, locus YOR184W, strain ser1, stronger effect = lower value 1.01 | S. cerevisiae deletion strains, locus YOR316C, strain cot1, stronger effect = lower value 0.993 | S. cerevisiae deletion strains, locus YPL055C, strain LGE1, stronger effect = lower value 1 | S. cerevisiae deletion strains, locus YPR119W, strain clb2, stronger effect = lower value 0.997 | S. cerevisiae deletion strains, locus YPR141C, strain kar3, stronger effect = lower value 0.992 | S. cerevisiae deletion strains, locus YPR163C, strain tif3, stronger effect = lower value 0.996 | S. cerevisiae deletion strains, locus YPR167C, strain met16, stronger effect = lower value 0.981 | S. cerevisiae deletion strains, strain wtn01, stronger effect = lower value 0.943 | S. cerevisiae strains, strain wild type, stronger effect = lower value 1
